# In the library only some 10% were active in any assay of this set; here they are far more common.
# Luciferase inh: Firefly luciferase inhibition profiling of diverse chemical library using quantitative high-throughput screening | Luciferin 4-monooxygenase (Photinus pyralis), P08659 | purified P. pyralis luciferase, luminescence, biochemical | Potency, µM (series often up to 115 µM), most hits filed as inhibitors | 76,000 compounds, 2.5% hits | AID 1347043, 2019; also: % is scaled to controls: 0 for no effect and ±100 for the full control effect; nearly all actives have a fitted effect of over 65% in size
#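 FLuc 10nM, D-luciferin 10uM, ATP 10uM, Mg acetate 10mM, Tris acetate pH 7.5, Tween/BSA; cpd qHTS; enzyme added last; CCD luminescence.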
# NIH3T3 tox: Cytotoxic Profiling in NIH 3T3 Cell Line of Diverse Libraries Using Quantitative High-Throughput Screening; AID 1345082, 2018; NIH 3T3 viability, CellTiter-Glo ATP luminescence, 48-72 h; 94,000 compounds, 4.3% hits; Potency, µM (top dose mostly 96.7 µM), inactives show at the highest dose activity change, negative = cytotoxicity, usual class: inhibitors; also: % is scaled to controls: 0 for no effect and ±100 for the full control effect; nearly all actives have a fitted effect of over 55% in size
#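 Cytotoxicity was measured by CellTiter-Glo ATP luminescence after 48 or 72 h compound exposure at 37 °C. Mouse NIH 3T3 fibroblasts were seeded at 400 cells/well and dosed by 23 nL pin transfer.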
# GPT2 inhibitor: Primary qHTS assay for inhibitors of Glutamate pyruvate transaminase 2 (GPT2) | Alanine aminotransferase 2 (Homo sapiens), Q8TD30 | Recombinant GPT2, coupled pyruvate oxidase/HRP Amplex Red fluorescence | Potency, µM (series often up to 57.7 µM), inactives show top-dose activity change, negative = inhibition, usual class: inhibitors | 100,000 compounds, 0.25% hits; also: % is scaled to controls: 0 for no effect and ±100 for the full control effect; nearly all actives have a fitted effect of over 60% in size
# Target sequence (Q8TD30 whole entry, looked up): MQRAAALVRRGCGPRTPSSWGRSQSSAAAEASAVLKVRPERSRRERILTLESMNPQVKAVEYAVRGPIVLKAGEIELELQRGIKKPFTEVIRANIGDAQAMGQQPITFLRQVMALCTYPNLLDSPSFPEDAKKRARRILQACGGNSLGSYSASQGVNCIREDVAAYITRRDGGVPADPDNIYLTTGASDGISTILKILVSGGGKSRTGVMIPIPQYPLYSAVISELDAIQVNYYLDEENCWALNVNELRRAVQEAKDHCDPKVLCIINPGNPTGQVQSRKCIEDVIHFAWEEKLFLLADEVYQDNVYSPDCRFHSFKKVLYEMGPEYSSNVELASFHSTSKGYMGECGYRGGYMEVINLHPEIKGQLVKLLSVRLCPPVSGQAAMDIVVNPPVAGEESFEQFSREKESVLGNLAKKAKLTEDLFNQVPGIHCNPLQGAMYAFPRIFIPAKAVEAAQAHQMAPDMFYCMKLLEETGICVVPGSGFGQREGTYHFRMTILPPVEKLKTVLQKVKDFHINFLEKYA
#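 Fluorescence read-out: pyruvate from GPT2 turnover coupled to pyruvate oxidase, HRP and Amplex Red (0.2mM ThPP, 0.2U/mL PO and HRP, 50uM Amplex final). Substrates 250uM a-KG, 2mM L-alanine; enzyme 10ng/uL; 30 min RT.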
# NPR1 antag: Natriuretic polypeptide receptor (hNpr1) antagonism - Primary qHTS. Atrial natriuretic peptide receptor 1 (Homo sapiens), P16066. 76,000 compounds, 1.6% hits. HEK293 hNpr1 GloSensor cGMP, ANP-stimulated luminescence. Potency, µM (titrated, usually from 46.3 µM), for inactives: at the highest dose activity change, negative = inhibition, actives largely listed as inhibitors. AID 1347048, 2019; calls by dose curve; also: % is scaled to controls: 0 for no effect and ±100 for the full control effect; nearly all actives have a fitted effect of over 60% in size
#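 Compound pre-incubated 30 min at room temperature on GloSensor-loaded HEK293 cells stably carrying hNpr1 and the pGS-40F cGMP biosensor. Stimulation uses hNppA at 0.1 nM final; luminescence is taken at baseline and 20 min post-agonist.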
# HEK cytotox: Cytotoxic Profiling in HEK 293 Cell Line of Diverse Libraries Using Quantitative High-Throughput Screening | 94,000 compounds, 6.6% hits | Potency, µM (top dose mostly 115 µM), inactives show at the highest dose activity change, negative = cytotoxicity, usual class: inhibitors | HEK 293 viability, ATP luminescence (CellTiter-Glo), 48-72 h | AID 1345083, 2018; also: % is scaled to controls: 0 for no effect and ±100 for the full control effect; nearly all actives have a fitted effect of over 60% in size
#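 Cytotoxicity was scored by loss of ATP-coupled luminescence (CellTiter-Glo) in HEK 293 cells. Compound treatment ran 48 or 72 hr at 37 degree Celsius, 5% CO2, 95% humidity.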
# Npr1 antag conf: Natriuretic polypeptide receptor (hNpr1) antagonism - Confirmation. shares compounds with NPR1 antag. HEK293 hNpr1 cGMP GloSensor luminescence, ANP-stimulated. Potency, µM (doses to about 57.6 µM), for the others: at the highest dose activity change, negative = inhibition, usual class: inhibitors. 1,400 compounds, 76% hits; calls by dose curve; also: nearly all actives have a fitted effect of over 70% in size
# Npr2 selectivity: Natriuretic polypeptide receptor (hNpr2) antagonism - Subtype selectivity assay | shares compounds with NPR1 antag | HEK293 hNpr2 GloSensor cGMP luminescence, CNP-stimulated | Potency, µM (top dose mostly 57.6 µM), without a hit: at the highest dose activity change, negative = inhibition, hits mostly inhibitors | 1,400 compounds, 67% hits; calls by dose curve; also: nearly all actives have a fitted effect of over 70% in size
# FLuc counter: Natriuretic polypeptide receptor (hNpr1) antagonism - Confirmation firefly luciferase (FLuc) inhibition counterscreen; shares compounds with NPR1 antag; purified FLuc enzyme, luminescence, Km substrate; Potency, µM (titrated, usually from 57.6 µM), for the others: top-dose activity change, negative = inhibition, usual class: inhibitors; 1,400 compounds, 0.7% hits; also: series mostly up to about 58 µM; 0% is about no effect
# GloSensor ctrl: Natriuretic polypeptide receptor (hNpr1) antagonism - Counterscreen GloSensor control cell line; shares compounds with NPR1 antag; HEK293 GloSensor cGMP, SNP-stimulated, luminescence; Potency, µM (top dose mostly 57.6 µM), for the others: at the top dose activity change, negative = inhibition, usual class: inhibitors; 1,400 compounds, 69% hits; AID 1347051, 2019; calls by dose curve; also: % is scaled to controls: 0 for no effect and ±100 for the full control effect; nearly all actives have a fitted effect of over 70% in size
# Starred values were filed as active, the others as inactive; i = inactive; ? = inconclusive; . = no result shown; [ ] = remark or other dose. Unless noted, calls follow the shape of the dose curve; as a rule, active = well fitted curve in the direction sought with a large enough effect; inconclusive = small, poorly fitted or top-dose-only effect, or another doubt; inactive = no such curve, though single readings can be large; an effect the other way counts as inactive or inconclusive. Potency is read from the fitted curve at half-maximal effect.
SMILES,Luciferase inh,NIH3T3 tox,GPT2 inhibitor,NPR1 antag,HEK cytotox,Npr1 antag conf,Npr2 selectivity,FLuc counter,GloSensor ctrl
CCOc1ccc(NC(=O)CCC2CCN(c3cc(NC4CC4)ncn3)CC2)cc1,i,-19%,-1%,?,?,?,?,-29%,?
COc1ccc(C2Cn3nnc(C(=O)N4CCN(C(=O)Cc5ccc(F)cc5)CC4)c3CO2)cc1 (centres undefined),i,-10%,i,8.9µM*,?,14µM*,15µM*,0%,14µM*
O=C(NCCc1ccccc1)c1cc2n(n1)CC(c1ccc(Cl)cc1)OC2 (centres undefined),i,?,3%,?,?,?,?,-4%,?
COC[C@@H]1CN(Cc2c(OC)cccc2OC)C[C@H]1c1ccncc1,i,?,i,6.3µM*,35µM*,15µM*,15µM*,0%,14µM*
COc1ccc(NC(=O)Cn2c(N3CCN(c4ccccc4)CC3)nc(C)cc2=O)cc1,i,-20%,i,0%,?,.,.,.,.
O=C(NCc1ccc(F)cc1F)c1ccc2nnc(C3CCOCC3)n2c1,.,-22%[138 µM],.,.,2%[172 µM],.,.,.,.
O=C(NCC(F)(F)F)c1ccc2nnc(-c3cc(F)ccc3F)n2c1,.,-10%,-24%,.,i,.,.,.,.
COc1ccc(C(=O)NC2CCN(c3cc(-c4ccc(F)cc4)[nH]n3)CC2)c(C)c1,i,?,i,0%,?,?,?,2%,-20%
CN1CCN(C(=O)C2CN(c3ccnc4ccnn34)C2)CC1,.,-27%,4%,.,-6%,.,.,.,.
O=C(O)c1ccc(CN2Cc3[nH]cnc3C[C@H]2c2nc(-c3cccc([N+](=O)[O-])c3)no2)cc1,i,-8%,4%,2%,2%,.,.,.,.
COc1ccc(C(=O)N2CCN(C(=O)c3nnn4c3COC(c3ccc(Cl)cc3)C4)CC2)cc1F (centres undefined),i,-31%,2%,?,?,24µM*,27µM*,1%,22µM*
COc1ccc(-c2noc(CC3CCN(C(=O)Cc4ccc(OC)c(Cl)c4)CC3)n2)cc1,i,?,-1%,13µM*,?,24µM*,24µM*,0%,17µM*
COCCN1CCCC2(CCN(c3nc(C)nc4sccc34)C2)C1=O (centres undefined),i,?,i,?,-34%,24µM*,?,-1%,24µM*
O=C(N[C@H]1CO[C@H]2[C@@H]1OC[C@@H]2Nc1nccc(C2CCCC2)n1)c1ccccc1,i,-46%[174 µM],3%[88.5 µM],28µM*,63µM*,35µM*,35µM*,-7%[86.2 µM],40µM*
COc1cc(C(O)CO)ccc1O (centres undefined),.,.,i,.,.,.,.,.,.
COCCCNC(=O)c1cc2c(=O)[nH]c(C)cn2n1,?,i,i,4%,3%,.,.,.,.
O=C(Oc1ccccc1)N1CCC(Oc2cnc3c(ccn3-c3cncnc3)c2)CC1,i,?,i,35µM*,56µM*,40µM*,40µM*,4%[86.2 µM],40µM*
N#Cc1cccc(-c2ccnc(N[C@H]3CO[C@H]4[C@@H]3OC[C@H]4OC(=O)Nc3ccc(Oc4ccccc4)cc3)n2)c1,i,?,-4%,?,?,?,-25%,-2%,?
COc1ccc(-n2c(=O)c3c(n2Cc2ccccc2)CN(C(=O)c2cccc(O)c2)CC3)cc1,i,?,-7%,3%,-4%,.,.,.,.
COCCn1c(=O)c(C(=O)N2CCN(C(=O)c3cccc(Cl)c3)CC2)nc2cccnc21,.,2%,i,.,3%,.,.,.,.
COCc1nc(-c2ccc(OC3CN(C(=O)NC(C)C)C3)cc2)no1,i,-22%,i,13µM*,?,24µM*,24µM*,-2%,24µM*
CCOC(=O)c1ccc(Nc2nc(-c3ccccc3)no2)cc1,?,?,i,-30%,?,.,.,.,.
OC1CC(c2cc(NCCCn3ccc4ccccc43)ncn2)C1 (centres undefined),i,?,-20%[11.5 µM],11µM*,?,19µM*,19µM*,0%,12µM*
Cc1ccc(C2Cn3nnc(C(=O)N4CCN(C(=O)Cc5cccc(F)c5)CC4)c3CO2)cc1 (centres undefined),i,3%,2%,11µM*,?,22µM*,22µM*,1%,22µM*
Cc1ccc(-c2noc([C@@H]3C[C@@H](O)CN3Cc3cccc(OC(F)(F)F)c3)n2)cc1F,i,?,?,-12%,?,.,.,.,.
O=C(NCC1CN(C(=O)NCc2ccc(F)cc2)CC12CCCCC2)C1CC1 (centres undefined),.,-47%,i,.,-25%,.,.,.,.
Cc1cc(-c2cnc3[nH]cc(CC(N)=O)c3c2)ccn1,i,?,1%[88.5 µM],0%[70.6 µM],-27%[230 µM],.,.,.,.
O=C(c1ccccc1F)N1CCC(n2cc(-c3nc(-c4ccccc4)no3)nn2)C1 (centres undefined),i,?,i,14µM*,?,22µM*,22µM*,-13%,17µM*
COc1ccc(F)cc1Nc1cnc2ccc(N(C)Cc3cccnc3)nn12,i,?,?,7.9µM*,35µM*,25µM*,25µM*,-5%[86.2 µM],18µM*

# Screening results (PubChem)
